HSP90 inh: blocks HSP90-mediated luciferase refolding in reticulocyte lysate; Rabbit reticulocyte lysate, luciferase refolding luminescence, 3 h; inhibition, % at 5.6 µM; hit rate 0.91% among 290,000;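 active means inhibition above the screen-wide mean plus 3 SD, computed separately per campaign, cut at about 16% in these data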;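 further: 0% = DMSO wells and 100% = 60 µM geldanamycin wells; inhibitors lower the luminescence because luciferase stays unfolded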
TROY signal inh: blocks TROY-dependent signaling in reporter cells; Q293 LMP1-TROYcd NF-kB luciferase reporter, 4 h; inhibition, % at 10 µM; hit rate 0.98% among 360,000; AID 1347056;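 active means compounds whose plate-normalised and pattern-corrected inhibition of the luciferase reporter signal at the single screening dose is 50% or more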
TWEAK-Fn14 inh: blocks TWEAK-Fn14 interaction in a reporter cell assay | inhibition, % at 10 µM | AID 1159606 | TWEAK-stimulated Fn14 reporter cells, luciferase luminescence, 8 h | hit rate 2% among 360,000; in the data active means inhibition above about 50%
LGR2 inh: blocks bursicon-induced cAMP signaling via Drosophila LGR2; AID 720647; HEK293 LGR2, CRE-luciferase, bursicon-stimulated, 4 h; inhibition, % at 9.99 µM; hit rate 0.35% among 380,000;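 active means drop in luminescence signal, shown as inhibition above about 50% in the replicate tests, limit read from the data, passing the limit was not always enough; inconclusive means probably only some replicates passing the limit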;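 further: agonist challenge used bursicon conditioned medium at about half maximal strength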
Active calls of the source: *; ? = inconclusive; nt = not tested or not shown. Sampled rows, rich in hits. Any-hit rate of the full collection: about 2.2%.

SMILES	HSP90 inh	TROY signal inh	TWEAK-Fn14 inh	LGR2 inh
CC(=O)Nc1sc(N/N=C\c2ccccc2Cl)nc1-c1cccs1	-1	16	67*	-7
CCc1ccc(/C=C2\SC(=S)N(CCCC(=O)Nc3ccccc3C(=O)O)C2=O)cc1	7	75*	33	30
COc1ccc(S(=O)(=O)Nc2ccc3c(c2)C(=O)N([C@H](C)CO)C[C@H](C)[C@@H](CN(C)C(=O)CCCN(C)C)OCCCC[C@H](C)O3)cc1	nt	nt	nt	1
Nc1ccc(Oc2ccccc2-c2ccccc2)cc1	nt	68*	82*	nt
COC(=O)c1ccc2nc(Nc3nc4c(F)cc(F)cc4s3)sc2c1	77*	92*	105*	nt
Cc1ccc(S(=O)(=O)c2ncccc2[N+](=O)[O-])cc1	14	53*	95*	40
OC1(c2ccccc2)CC(c2ccccc2)c2ccccc2O1 (stereo unspecified)	nt	50*	12	15
CC(=O)Nc1ccc(S(=O)(=O)Nc2ccc3[nH]c(=O)[nH]c3c2)cc1	-1	19	54*	-9
C[C@@H]1CCCCO[C@@H](CN(C)C(=O)Nc2ccc3c(c2)OCO3)[C@@H](C)CN([C@@H](C)CO)C(=O)c2cc(NC(=O)Nc3ccc4c(c3)OCO4)ccc2O1	nt	nt	nt	-1
CCn1c(SCC(=O)Nc2nc3ccccc3s2)nnc1-c1ccc(Br)cc1	-2	1	66*	nt
O=c1cc(-c2ccccc2)nc2c(-c3ccccc3)c(C(F)(F)F)[nH]n12	-4	56*	22	0
C[C@@H]1CN([C@@H](C)CO)C(=O)c2cc(NS(=O)(=O)c3ccccc3)ccc2O[C@@H](C)CCCCO[C@@H]1CN(C)S(=O)(=O)c1ccc(Cl)cc1	nt	nt	nt	13
COc1cccc(-c2cn(CC[C@H]3CC[C@H](NC(C)=O)[C@@H](CO)O3)nn2)c1	nt	nt	nt	-4
O=[N+]([O-])c1cccc(S(=O)(=O)Nc2ccc(S(=O)(=O)N3CCCC3)cc2)c1	-3	6	-6	4
Cc1ccc(/C=C(\C#N)C(=O)NCC2CCCO2)o1 (stereo unspecified)	0	-14	0	4
COc1ccc(/C=C/c2ccc3cccc(O)c3n2)cc1Br	0	54*	72*	-63
Cc1ccc(S(=O)(=O)NCCn2nc(C)cc2C)cc1	-3	0	91*	2
Cc1c(C(=O)NCc2ccc(Cl)c(Cl)c2)sc(=O)n1Cc1ccc(S(C)(=O)=O)cc1	nt	38	53*	26
CCOC(=O)c1c(C)[nH]c(C(=O)OCCOc2ccc(Cl)cc2)c1C	0	-3	-12	-11
COCCNc1nc(Oc2cncc(Cl)c2)c2sccc2n1	nt	27	50*	8
O=C(CCl)NC1CCCc2ccccc21 (stereo unspecified)	-2	0	50*	8
O=C(Cn1c(NCCCO)nc2ccccc21)c1ccco1	16*	-23	20	-3
CCOC(=O)N/N=C/c1c(C)nn(-c2ccccc2Cl)c1Cl	-7	-108	-25	-39
O=[N+]([O-])c1ccc(S(=O)(=O)c2cccc(C(F)(F)F)c2)nc1	nt	62*	-3	nt
COC(=O)c1ccc(=O)n(Cc2ccco2)c1	0	13	-15	nt
SMILES	HSP90 inh	TROY signal inh	TWEAK-Fn14 inh	LGR2 inh
Clc1ccc(Cn2ncc3c(N4CCCCC4)ncnc32)cc1	5	12	22	nt
Cc1cc(C(=O)CN2C(=O)c3ccccc3C2=O)c(C)n1Cc1cccs1	2	-2	83*	20
Cc1cc(CN2CCCCC2)oc1C(=O)O	-3	5	6	8
CN1CCN(c2ccc(NC(=O)c3sc4ccccc4c3Cl)cc2)CC1	-1	60*	-30	64*
NC(c1csc(NC(=O)Nc2cccc(Cl)c2)n1)c1ccccc1Cl (stereo unspecified)	nt	42	63*	42
C[C@@H]1CCCCO[C@@H](CN(C)S(=O)(=O)c2ccccc2)[C@H](C)CN([C@@H](C)CO)C(=O)c2cc(NC(=O)CCCN(C)C)ccc2O1	nt	nt	nt	-6
CC(=O)Oc1ccc(-c2nc3ccccc3c(=O)o2)cc1	3	-28	6	15
COc1cccc(S(=O)(=O)Nc2ccc3c(c2)C(=O)N(C)C[C@H](OC)[C@@H](C)CN(Cc2ccccc2F)[C@@H](C)CO3)c1	nt	nt	nt	10
Cc1[nH]c(=O)[nH]c(=O)c1NC(=O)CSc1ncccc1-c1nc2ccccc2[nH]1	6	54*	44	-19
COC(=O)c1cc(OC)c(OC)cc1NCC(=O)Nc1ccc(C)cc1	6	22	-1	50*
S=C(NCCCNC(=S)Nc1ccccc1)Nc1ccccc1	3	1	18	1
CCCCn1c(-c2ccncc2)nc2c1c(=O)[nH]c(=O)n2CC(C)C	3	nt	76*	-3
